PubChem BioAssay (EPA / NIEHS)
Active and inactive are the calls of the source. The calls were made as follows: active = hit-call score of the fitted dose curve at least 0.9, where 1 is the maximum; inactive = score below 0.9.

Experiment: ATG_TCF_b_cat_CIS: Attagene CIS-FACTORIAL HepG2 Assay for human T-Cell-Factor with beta-catenin (TCF/b-cat) (AID 2282965)
Conditions: HepG2 TCF/beta-catenin cis-reporter transcription, actives raise or lower the signal
Procedure, shortened: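 HepG2, transient MRTU transfection, cis-element-driven reporters (endogenous TFs). 24 h compound exposure. Readout: reporter mRNA by RT-PCR + 6-FAM primer extension, HpaI digest, capillary electrophoresis. Gain/loss fit vs DMSO baseline.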

| SMILES | outcome | AC50 |
| --- | --- | --- |
| O=c1[nH]cccc1O | inactive | – |
| CCC(C)CO (centres undefined) | inactive | – |
| O=C(c1ccccc1)c1ccc(O)cc1O | inactive | – |
| CC(C)OC=O | inactive | – |
| CCCCCCCC/C=C\CCCCCCCC(=O)OCC(O)CO (centres undefined) | inactive | – |
| C#CC(O)CCC (centres undefined) | inactive | – |
| O=C(Cl)c1ccc(Cl)cc1Cl | inactive | – |
| CCOC(OCC)OCC | inactive | – |
| CCOCN(C(=O)CS(=O)(=O)O)c1c(C)cccc1CC | inactive | – |
| OCC(F)(F)C(F)(F)C(F)(F)C(F)(F)C(F)(F)C(F)(F)CO | inactive | – |
| C[Si](C)O[Si](C)C | inactive | – |
| O=C1C=CC(=O)N1c1ccc(Cc2ccc(N3C(=O)C=CC3=O)cc2)cc1 | inactive | – |
| CC(=O)CCC(C)C | inactive | – |
| COCCC(=O)OC | inactive | – |
| CCCC(=O)OCC(COC(=O)CCC)OC(=O)CCC | – | 64 µM (active) |
| O=c1cccc[nH]1 | inactive | – |
| CC(C)OC(=O)COc1ccc(Cl)cc1Cl | inactive | – |
| CCCCCCCCCCCCCC[P+](CCCC)(CCCC)CCCC | inactive | – |
| CCN=C1C=CC(=C(c2ccc(N(CC)CC)cc2)c2ccc(N(CC)CC)cc2)c2ccccc21 | – | 0.885 µM (active) |
| C=CC(=O)OCCC(F)(F)C(F)(F)C(F)(F)C(F)(F)F | inactive | – |
| CO[Si](C)(CCC(F)(F)C(F)(F)C(F)(F)C(F)(F)C(F)(F)C(F)(F)F)OC | inactive | – |
| CCN=c1cc2oc3cc(NCC)c(C)cc3c(-c3ccccc3C(=O)OCC)c-2cc1C | – | 7.34 µM (active) |
| CC(=O)c1ccccc1N | inactive | – |
| O=C1c2c(O)ccc(Nc3ccc(CCO)cc3)c2C(=O)c2c([N+](=O)[O-])ccc(O)c21 | inactive | – |
